Most compounds without a hit are left out; they make up all but 19% or so of the library.
TDP1 cell CPT: growth inhibition of DT40 Tdp1-/-;hTDP1 cells with camptothecin (screen for TDP1 inhibitors). chicken DT40 Tdp1-/-;hTDP1 cells + 20 nM CPT, ATP luminescence, 48 h. Potency, µM (doses to about 46.2 µM), without a hit: at the top dose activity change, negative = growth inhibition, actives largely listed as inhibitors. actives 12% (n = 420,000). AID 686979; also: potency is read from the fitted curve at half-maximal effect; nearly all actives have a fitted effect of over 55% in size
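Chicken DT40 Tdp1-/- cells stably complemented with human TDP1 were seeded at 400 cells/well in medium containing 20 nM camptothecin, exposed to pin-transferred compounds, and grown at 37 °C for at least 48 hr. Viability was read as ATP luminescence.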
HT1080NT lethal: kills 2HG-producing HT-1080-NT fibrosarcoma cells; HT-1080-NT fibrosarcoma viability, CellTiter-Glo ATP luminescence, 48 h; Potency, µM (series often up to 46.1 µM), for inactives: top-dose activity, negative = less viability, actives largely listed as cytotoxic; actives 1.6% (n = 360,000); AID 686970;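 also: NT is the 2HG producing partner of a matched IDH1 knockdown line; potency is read from the fitted curve at half-maximal effect; 0% = DMSO-treated cells and -100% = media-only wells without cells; nearly all actives have a fitted effect of over 55% in size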
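Compounds were tested in concentration-response format on HT-1080-NT cells for 48 hours at 37 degrees C. Cell viability came from CellTiter-Glo luminescence; curves were classified by r2, response magnitude and activity.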
HT1080 IDH1KD tx: toxicity to HT-1080 IDH1 knockdown cells (counter line) | HT-1080 IDH1 knockdown viability, ATP luminescence, 48 h | Potency, µM (series often up to 46.1 µM), for the others: top-dose activity, negative = toxicity, actives largely listed as cytotoxic | actives 2% (n = 360,000);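 also: potency is read from the fitted curve at half-maximal effect; 0% = DMSO wells and -100% = cell-free medium wells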
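Viability of IDH1-knockdown HT-1080 fibrosarcoma cells was assessed by CellTiter-Glo after 48 h at 37 °C with titrated compound; concentration-effect curves were classified by fit quality and response size.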
IL1B secr inh: inhibitors of inflammasome signaling (IL-1 beta secretion); activity change, % at 57.5 µM; THP-1 LPS/ATP IL-1B secretion, AlphaLISA, 16 h; hits give low values; actives 4.7% (n = 360,000); in the data active = activity change below about -50%; inconclusive = mostly about -30% to -49%
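Secreted IL-1B measured by AlphaLISA bead assay after 16 h compound exposure of THP-1 cells; compounds (final up to 57.5 uM) added 1 h before LPS (250 ng/mL) and ATP (1.25 mM) stimulation; lower signal means less secretion.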
DT40 TDP1 no CPT: qHTS for Inhibitors of human tyrosyl-DNA phosphodiesterase 1 (TDP1): qHTS in cells in absence of CPT; DT40 Tdp1-/- hTDP1 cells, no CPT, ATP luminescence, 48 h; Potency, µM (highest dose often 46.2 µM), for inactives: top-dose activity change, negative = growth inhibition, hits mostly inhibitors; actives 15% (n = 420,000); AID 686978, 2013; also: potency is read from the fitted curve at half-maximal effect; nearly all actives have a fitted effect of over 55% in size
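No-CPT arm: Tdp1-/-;hTDP1 DT40 cells (400/well) plus compounds, incubated ≥48 hr at 37 °C. Readout CellTiter-Glo luminescence.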
The depositor's hits bear a star; ? = inconclusive; · = no result shown; [ ] = remark or other dose. Unless noted, calls follow the shape of the dose curve; as a rule, active = well fitted curve in the direction sought with a large enough effect; inconclusive = small, poorly fitted or top-dose-only effect, or another doubt; inactive = no such curve, though single readings can be large; an effect the other way counts as inactive or inconclusive. Unless noted, % is scaled to controls: 0 for no effect and ±100 for the full control effect.

SMILES	TDP1 cell CPT	HT1080NT lethal	HT1080 IDH1KD tx	IL1B secr inh	DT40 TDP1 no CPT
CC1CCCN(S(=O)(=O)c2ccc(NC(=O)CN3CCN(C)CC3)cc2)C1 (stereo unspecified)	?	9%	8%	4	-3%
Cc1ccc(C)c(N(CC(=O)NC2CCCC2)C(=O)CCC(=O)Nc2cc(C)on2)c1	3%	4%	0%	33	-19%
Cc1c(C(C)C)c(=O)n(-c2ccc(S(=O)(=O)NC3CCCCC3)cc2)n1C	5.8µM*	-5%	-11%	-54*	5.2µM*
CNc1ncnc(Sc2nc(N)nc3nc[nH]c23)c1[N+](=O)[O-]	2.1µM*	2.9µM*	1.3µM*	-59*	4.6µM*
O=C(OCC(=O)N1CCc2ccccc21)c1ccccn1	-11%	-2%	-3%	9	-3%
O=C(CCCSc1nc2sc3c(c2c(=O)[nH]1)CCC3)NCCO	?	6%	2%	-2	-16%
Cc1ccn2cc(-c3cccc(NC(=O)C(C)C)c3)nc2c1	15µM*	17%	15%	0	29µM*
CC(C)(C)CN1CCN(CC#Cc2ccccc2)CC1CCO (stereo unspecified)	?	-2%	-3%	13	10µM*
O=C(CCCC1=NS(=O)(=O)c2ccccc2N1)OCc1ccc(Cl)cc1	?	-7%	-2%	54	?
COc1cccc(NC(=O)c2cc3ccccc3o/c2=N\O)c1	15µM*	-25%	-25%	?	13µM*
CCn1c(COc2ccc(=O)n(-c3ccccc3)n2)nnc1SCc1ccc(C)cc1	-28%	-4%	-11%	-4	?
COc1ccc(-c2nnc(SCC(=O)NC3CCCC3)nc2-c2ccc(OC)c(OC)c2)cc1OC	18µM*	·	·	·	21µM*
O=C(COC(=O)/C=C/c1ccc(F)cc1)NCc1ccc2c(c1)OCO2	-6%	10%	11%	4	-3%
CC(C)(C)C(C(=O)Oc1ccccc1)c1ccccc1 (stereo unspecified)	?	-3%	-1%	19	?
COC(=O)c1cn(C(=O)c2ccc(OC)c(OC)c2)c2ccccc12	?	-18%	-20%	8	?
COc1ccc(OC)c(S(=O)(=O)NCCOC23CC4CC(CC(C4)C2)C3)c1	18µM*	4%	8%	0	7.3µM*
CCCCNC(=O)c1nc(-c2ccncc2)oc1-c1ccccc1	?	?	4%	-13	?
COc1ccc(N2C(=O)C(CC(=O)Nc3ccccc3)N(Cc3cccs3)C2=O)cc1 (stereo unspecified)	?	-1%	4%	-18	?
CCOCCCNC(=S)NNC(=O)CCn1nc(C)c(Br)c1C	2%	0.89µM*	2.5µM*	0	-12%
CCn1c(SCC(=O)NC2CCCCC2)nnc1-c1cc2cccc(OC)c2o1	?	-10%	2%	-26	23µM*
CC(C)(C)OC(=O)CNC(=O)c1[nH]cnc1C(=O)NC(c1ccccc1)c1ccccc1	23µM*	-15%	-5%	?	?
CC(C)C(=O)Nc1cccc(C(=O)Nc2ccc(S(=O)(=O)N3CCOCC3)cc2)c1	?	-3%	-19%	-2	-27%
CCCCCCCNC(=O)C1(CC2CC(c3cccc(Br)c3)=NO2)CCN(C(=O)CCCCCBr)CC1 (stereo unspecified)	23µM*	16µM*	?	?	26µM*
COc1cc(NC(=O)c2nnn(Cc3ccc(SC)cc3)c2N)cc(OC)c1	18µM*	-4%	-17%	-25	29µM*
N#Cc1cccc(S(=O)(=O)NNC(=O)C23CC4CC(CC(C4)C2)C3)c1	-15%	1%	-2%	18	-27%
SMILES	TDP1 cell CPT	HT1080NT lethal	HT1080 IDH1KD tx	IL1B secr inh	DT40 TDP1 no CPT
Cc1ccc(NC(=O)c2cc(C)n(-c3ccccc3)c2C)cc1	?	?	?	-83*	?
Cc1c(CC(=O)NCCc2ccc(Cl)cc2)c(=O)oc2c(C)c3occ(C(C)(C)C)c3cc12	?	·	·	·	21µM*
C=CCC[C@@H](Cc1ccc(F)cc1)C(=O)OC[C@@H](NC(=O)[C@@H](CC=C)CC(=O)N(CCO)Cc1ccccc1)c1ccccc1	15µM*	21µM*	?	-67*	26µM*
O=C(CN(c1ccc(F)cc1)S(=O)(=O)c1ccccc1)N1CCOCC1	-3%	-1%	-2%	2	-9%
COc1ccc(N2CCN(CCCn3cnc4c(OC)ncnc43)CC2)cc1	3%	3%	7%	23	-1%
COc1ccc(C)cc1S(=O)(=O)N(CC(=O)Nc1cccc([N+](=O)[O-])c1)c1ccc(C)c(C)c1	16µM*	-2%	-2%	-3	?
O=C(CN(c1ccc(F)cc1)S(=O)(=O)c1ccc2c(c1)OCCO2)N1CCOCC1	4%	10%	4%	-4	-13%
COc1cccc(/C=C/C(=O)OCC(=O)NCCC2=CCCCC2)c1	?	3%	-4%	20	23µM*
O=C(COC(=O)c1ccccc1SCC(=O)N1CCCC1)Nc1ccccc1C(F)(F)F	-25%	2%	-10%	18	-27%
COc1ccc(C(=O)NC(=S)Nc2cccnc2)cc1Cl	-16%	-1%	1%	17	?
CCOC(=O)C1=C(CN2CCN(c3cc(C)ccc3C)CC2)NC(=O)NC1c1ccc(Cl)cc1 (stereo unspecified)	?	·	·	·	16µM*
N#CCCNS(=O)(=O)c1ccc(C(=O)OCCCOC(=O)c2ccc(S(=O)(=O)NCCC#N)cc2)cc1	-6%	6%	8%	23	0%
Cc1ccc(-c2cc(NC=O)c3ncc(-c4cccc(C(=O)N(C)C)c4)n3c2)cc1	?	?	?	-14	?
O=C(COc1ccccc1)Nc1nnc(S(=O)(=O)Nc2ccccc2)s1	-5%	-1%	-6%	-5	-6%
CCCc1nnc(NC(=O)CCC(=O)N2CCN(Cc3ccc(C)cc3C)CC2)s1	-22%	-21%	-12%	10	8.2µM*
O=C(O)c1cn(CCOc2ccccc2Cl)c2ccccc12	30%	13%	18%	11	0%
COc1cccc2cc(C(=O)Nc3ccc(C)cc3)c(=O)oc12	-6%	·	·	·	-1%

Compound activity: PubChem BioAssay, National Center for Advancing Translational Sciences (NCATS)
